# Compound activity from PubChem.
# Rab9 prom act: Rab9 promoter activation | Huh7 Rab9 promoter-luciferase reporter, luminescence, 24 h | Potency, µM (top dose mostly 9.22 µM), for inactives: at the highest dose activation, negative = inhibition, actives largely listed as activators | 320,000 compounds, 2.8% hits | AID 485297; also: % of control where 0% means no effect; nearly all actives have a fitted effect of over 60% in size
#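 Steps: seed 1500 Huh7 Rab9-luc cells per well, rest 2 h at 37 °C; add compound in DMSO; incubate 24 h; add luciferase reagent, 10 min ambient; read luminescence.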
# SMN2 splice up: increases expression of the SMN2 splice variant; HEK293 SMN2-luciferase splicing reporter, luminescence, 30-36 h; Potency, µM (highest dose often 46.1 µM), without a hit: top-dose activity change, positive = activation, most hits filed as activators; 210,000 compounds, 2.8% hits; AID 1458; also: % of control where 0% means no effect; nearly all actives have a fitted effect of over 55% in size
#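 HEK293 cells carry an SMN2 […]–luciferase reporter in which exon 7 inclusion puts luciferase in frame. Cells were plated 10-12 h before compound addition, then incubated 30-36 h at 37C. ONE-Glo luminescence was read; sodium butyrate at 4.5 mM final served as control.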
# NPC1 prom act: NPC1 promoter activation. 320,000 compounds, 2.4% hits. AID 485313. Huh7 NPC1 promoter luciferase reporter, 24 h. Potency, µM (doses to about 9.22 µM), without a hit: at the top dose activation, usual class: activators; also: % of control where 0% means no effect; nearly all actives have a fitted effect of over 60% in size
#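 Luminescence from an NPC1 promoter-driven luciferase reporter in stably transfected Huh7 cells was measured after 24 h compound treatment at 37 °C, followed by 10 min ambient incubation with luciferase detection reagent.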
# ELG1 genotoxic: induces genotoxicity in HEK293T cells with luciferase-tagged ELG1 | AID 504466 | HEK293T ELG1-luciferase reporter, luminescence, 16 h | 330,000 compounds, 1.3% hits | Potency, µM (highest dose often 46 µM), inactives show at the top dose activity change, positive = activation, usual class: activators; also: % of control where 0% means no effect; nearly all actives have a fitted effect of over 60% in size
#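 Reporter readout depends on ELG1 protein level, which increases with genetic stress. After 16 hr compound exposure at 37 °C, luciferase activity was quantified using ONE-Glo.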
# Luc counter: counter-screen: inhibitors of Kinase-Glo firefly luciferase; AID 1379; Kinase-Glo luciferase, ATP luminescence, 8 min; Potency, µM (top dose mostly 38.3 µM), for inactives: at the top dose activity change, negative = inhibition, most hits filed as inhibitors; 200,000 compounds, 0.28% hits; also: % is scaled to controls: 0 for no effect and ±100 for the full control effect; nearly all actives have a fitted effect of over 60% in size
#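 Inhibition of Kinase-Glo luciferase light generation was assessed at 10 uM ATP in pH 7.2 imidazole buffer, with luminescence measured after eight minutes at ambient temperature.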
# FLuc counter: counter-screen for miR-21 project: firefly luciferase inhibitors or activators | P08659 | purified FLuc, Km substrates, luminescence inhibition | Potency, µM (titrated, usually from 57.5 µM), without a hit: top-dose activity change, negative = inhibition, usual class: inhibitors | 360,000 compounds, 6.9% hits | AID 588342;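 also: plate controls were vehicle for no effect and reference inhibitor for full effect; nearly all actives have a fitted effect of over 55% in size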
# Target sequence (P08659 whole entry, looked up): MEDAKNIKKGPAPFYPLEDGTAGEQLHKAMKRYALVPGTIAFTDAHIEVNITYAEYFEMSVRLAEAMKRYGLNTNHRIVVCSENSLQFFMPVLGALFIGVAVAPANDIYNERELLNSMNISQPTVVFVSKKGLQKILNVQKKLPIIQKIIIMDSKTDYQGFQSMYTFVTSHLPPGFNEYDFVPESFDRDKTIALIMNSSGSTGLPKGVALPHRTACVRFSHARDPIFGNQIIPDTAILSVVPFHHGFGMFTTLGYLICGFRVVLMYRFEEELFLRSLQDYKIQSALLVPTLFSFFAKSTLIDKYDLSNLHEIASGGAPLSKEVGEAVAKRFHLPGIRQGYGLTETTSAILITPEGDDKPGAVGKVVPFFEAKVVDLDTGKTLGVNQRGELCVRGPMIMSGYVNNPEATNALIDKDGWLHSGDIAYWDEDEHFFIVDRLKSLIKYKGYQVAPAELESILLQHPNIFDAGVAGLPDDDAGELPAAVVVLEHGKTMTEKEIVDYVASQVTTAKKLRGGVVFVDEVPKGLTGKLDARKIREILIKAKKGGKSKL
#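 Purified P. pyralis luciferase (10nM final) with 10uM D-luciferin and 10uM ATP (Km levels) in 50mM Tris acetate pH 7.5, 10mM Mg acetate, 0.01% Tween-20, 0.05% BSA; qHTS 6-point titration, ~60 µM downward; luminescence read.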
# * hit, by the source's call; ? = inconclusive; . = no result given. This is a sample that favours compounds with a hit; in the whole collection about 7.3% have one here. Calls follow the shape of the dose curve; as a rule, active = well fitted curve in the direction sought with a large enough effect; inconclusive = small, poorly fitted or top-dose-only effect, or another doubt; inactive = no such curve, though single readings can be large; an effect the other way counts as inactive or inconclusive. Potency is read from the fitted curve at half-maximal effect.
SMILES,Rab9 prom act,SMN2 splice up,NPC1 prom act,ELG1 genotoxic,Luc counter,FLuc counter
COc1cccc(-c2nnc3sc(-c4cccs4)nn23)c1,2.8µM*,?,3.2µM*,16%,-3%,?
COc1ccc(/C=C(\C#N)c2nc3ccccc3[nH]2)cc1O,?,.,?,?,.,9.5µM*
Cc1ccc(Cn2ccnc2SCC(=O)Nc2ccc3c(c2)OCO3)cc1,.,.,.,.,.,-14%
CCOP(=O)(OCC)c1ccccc1OCP(C)(=O)COc1ccccc1P(=O)(OCC)OCC,-8%,.,1%,-2%,.,4%
CCCc1ccc(-c2cc(NC(=O)CSc3n[nH]c(N)n3)n(-c3ccccc3)n2)cc1,15%,2%,17%,?,0%,4.3µM*
CC(C)(C)C(=O)NC1=NN(c2c(Cl)cc(Cl)cc2Cl)C(=O)C1,-3%,.,-11%,-3%,-4%,3%
C=CCn1c(SCC(=O)Nc2c(C)n(C)n(-c3ccccc3)c2=O)nc2sc(C)c(C)c2c1=O,5%,0%,-1%,-1%,-4%,1%
Cc1ccc(C(=O)CN2C(=O)NC3(CCCCCC3)C2=O)c(C)c1,?,.,4µM*,16µM*,.,?
COc1ccc2c(c1)c(CC(=O)Nc1nnc(C3CC3)s1)c(C)n2C(=O)c1ccc(Cl)cc1,-1%,.,-2%,-7%,.,-6%
CCOc1ccc(/C=N/O)cc1,9%,18%,7%,?,-7%,-17%
Cc1cc(C)c(C)c(OCC(=O)O/N=C(\N)c2cccnc2)c1,0%,.,-5%,-5%,.,6%
O=C(Nc1cccc2nsnc12)c1cccnc1,1%,-37%,0%,0%,1%,4%
CCCCOc1ccc(C2=CSC3=NCCN23)cc1[N+](=O)[O-],-3%,.,-1%,8%,.,-1%
COc1ccc(N2CCN(C(=O)CCCn3c(=S)[nH]c4cc5c(cc4c3=O)OCO5)CC2)cc1,0%,-21%,-3%,2%,2%,-1%
Cc1cc(NC(=O)Cn2cnc3sc(C)c(C)c3c2=O)no1,.,.,.,1%,.,.
COc1ccccc1C(=O)Nc1ccc2c(c1)nc(CCNC(=O)c1ccccc1)n2C,2%,.,-19%,-10%,.,15µM*
O=[N+]([O-])c1ccc(/C=C/c2ccc3ccccc3n2)cc1,0.56µM*,2.2µM*,?,-9%,?,0.6µM*
S=C(NCCCN1CCOCC1)N1CCN(c2nc(-c3ccccc3)cs2)CC1,-18%,.,-8%,-9%,3%,-15%
Nc1[nH]n2c(=O)cc(-c3ccccc3)nc2c1N=Nc1ccc2c(c1)OCO2,-8%,.,-6%,-2%,-7%,5.4µM*
C(=N\NCc1ccccc1)/c1ccc2ncccc2c1,1.6µM*,.,1.1µM*,2.6µM*,.,4.3µM*
O=C(NCCc1ccc(F)cc1)NC12CC3CC(CC(C3)C1)C2,3.5µM*,.,2.5µM*,?,.,11µM*
CCOC(=O)c1c(C)[nH]c(N=Nc2ccc(C)cc2)c1C,1.4µM*,13µM*,1µM*,3.2µM*,-6%,3.8µM*
CCn1c(SCc2ccccc2Cl)nc2ccccc21,20%,?,27%,14%,0%,12µM*
Cn1c(=O)c2c(nc(CN3CCN(Cc4ccccc4)CC3)n2Cc2cccc(Cl)c2)n(C)c1=O,-10%,-16%,-1%,-19%,-2%,-1%
CN(C)C(=O)Nc1cnc2ccccc2c1,3%,0%,-1%,6%,9%,-14%
O=C(NC(Cc1ccccc1)c1nc2ccccc2[nH]1)c1cccc([N+](=O)[O-])c1 (stereo unspecified),-3%,.,10%,-3%,.,-18%
CCOc1ccccc1OCC(=O)Nc1nc2ccccc2[nH]1,12%,11%,-1%,-3%,3%,15µM*
Cc1ccc2nc(-c3ccccc3C)oc(=O)c2c1,1%,.,-2%,0%,.,6µM*
COc1ccc(/C=C/C(=O)Nc2cccc(S(=O)(=O)NC3=NCCCCC3)c2)cc1,27%,.,?,9%,.,0.67µM*
